Source: PubChem BioAssay (NCATS)
Values joined by “and” are separate entries in the source; they are usually repeats but may differ in a detail not shown here. Identical values can stand only once. Results filed as inconclusive are left out. Active and inactive are the calls of the source. The call rests on the fitted dose curve.

Assay: qHTS Assay for Lipid Storage Modulators (AID 1519); on activity change, negative = inhibition: on the % scale 0 is the no-effect control and ±100 the full control effect
Details: Drosophila S3 cells, BODIPY lipid droplet/cell ratio, laser cytometry, cells loaded with oleic acid
Source text: NIH Molecular Libraries Probe Production Centers Network [MLPCN]
NIH Chemical Genomics Center [NCGC]
Assay Submitter (PI): Beller, Mathias; Max-Planck-Institut fur Biophysikalische Chemie
NCGC Assay Overview: Storing lipids as a reservoir for energy or the anabolism of elementary metabolites is a common feature of probably all cells and is conserved from bacteria to humans. The universal cellular lipid storage organelle is the so-called lipid storage droplet (LD). Although ubiquitous, LDs share a simple structure composed of a hydrophobic core that harbors the storage lipids, which is shielded by a droplet-specific phospholipid monolayer to which proteins are attached. The current model of LD biogenesis involves an incorporation of the lipid core into the membrane leaflets of the endoplasmic reticulum (ER) followed by a subsequent budding-like maturation of a LD, which ultimately pinches off. Once released, LD volume can increase by localized lipogenesis or fusion of existing droplets. Storage lipids are re-mobilized enzymatically by lipase activity. Lipase regulation in the adipocyte is heavily studied and involves multiple components including catecholamine signaling, the LD-associated proteins Perilipin and comparative gene identification-58 (CGI-58) and at least two lipases named hormone sensitive lipase (HSL) and adipocyte triglyceride lipase (ATGL). LD regulation outside of the adipocyte is poorly understood and only few components are known. However, there is an urgent need to learn more about ectopic fat depots as mislocalized storage of lipids, for example in the liver or muscle, is an eminent health problem associated with insulin resistance or the metabolic syndrome. We developed a laser-scanning cytometer assay to enable 1,536-well screening and combined the results of the small molecules screen with an RNAi database based on lipid storage.
NCGC Assay Protocol Summary:
We dispensed 4 uL of cells at 1.25 x 10^6 cells/mL into LoBase Aurora COC 1,536-well plates (black walled, clear bottom) with a bottle-valve solenoid-based dispenser (Aurora) to obtain 5,000 cells/well. Triacsin C (Sigma-Aldrich T-4540), an inhibitor of long-chain fatty acyl CoA synthetase that blocks synthesis of triglycerides, was used as a positive control for lipid under-storage. A total of 23 nL of compound solution of different concentrations were transferred to the assay plates using a Kalypsys pin tool equipped with a 1,536-pin array containing 10-nL slotted pins (FP1S10, 0.457-mm diameter, 50.8 mm long; V&P Scientific). One microliter of oleic acid (400 uM) was added, and the plate was lidded with stainless steel rubber gasket lined lids containing pinholes. […] Fluorescence was detected by excitation of the fluorophores with a 488-nm laser on an Acumen Explorer (TTP Lab Tech). The total intensity in channel 1 (500-530 nm) reflected lipid droplet accumulation. […] The ratio of the total intensity in PMT channel 1 over total intensity of channel 3 was also calculated. Percent activity was computed relative to an internal control (100% inhibited lipid droplet deposition due to the presence of 20 uM Triacsin C), which was added to 32 wells/plate.

[1] = measured here: cell count channel max response
[2] = measured here: lipid channel max response

SMILES	activity change, negative = inhibition (at 25.7 µM (top of the series))	activity change, negative = inhibition (at 57.5 µM (top of the series))	max response [1]	max response [2]
OCCN1CCN(CCCN2c3ccccc3Sc3ccc(C(F)(F)F)cc32)CC1	-3.93% (inactive)	8.5% (inactive) and -2.13% (inactive)	-9.92% and 24.4% and 4.08%	-13.1% and 36.3% and -0.526%
COc1nc(C)nc(Cl)c1NC1=NCCN1	-2% (inactive)	–	-13%	-15%
CN(C)CCCN1c2ccccc2CCc2ccc(Cl)cc21	-2.54% (inactive)	1.94% (inactive)	-4.06% and 0.0678%	-5.65% and 2.74%
Nc1nc2c(ncn2COC(CO)CO)c(=O)[nH]1	-0.899% (inactive)	-0.373% (inactive)	0.439% and 44.9%	0.456% and 46.2%
CCC1(c2ccccc2)C(=O)NCNC1=O	-1.4% (inactive)	0.988% (inactive) and 9.51% (inactive)	4.93% and -20.9% and 16.1%	2.59% and -19% and 28.8%
NS(=O)(=O)c1cc2c(cc1Cl)NCNS2(=O)=O	0.69% (inactive)	7.4% (inactive)	-3.42% and 12.6%	-4.41% and 24.1%
CCCCc1oc2ccccc2c1C(=O)c1cc(I)c(OCCN(CC)CC)c(I)c1	–	-1.96% (inactive)	0.489%	1.02%
O=c1c(-c2ccc(O)cc2)coc2cc(O)cc(O)c12	–	-6.97% (inactive)	15.5%	9.16%
CCOC(=O)Nc1ccc(NCc2ccc(F)cc2)nc1N	–	0.206% (inactive)	49%	49.4%
COc1ccccc1OCCNCC(O)COc1cccc2[nH]c3ccccc3c12 (stereo unspecified)	–	6.43% (inactive)	5.72%	13%
Fc1ccc([C@@H]2CCNC[C@H]2COc2ccc3c(c2)OCO3)cc1	–	-0.973% (inactive)	-19.9%	-18.8%
NC(=O)NO	–	7.16% (inactive)	21%	26.4%
